# Out of some 2,400 compounds screened, about 580 (24%) were called active.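 The calls were made as follows: active = activity change at or above the mean plus 3 SD of buffer wells without dofetilide, per plate; inactive = the rest.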 These entries were drawn from the full list.
# Target: Potassium voltage-gated channel subfamily KQT member 2 (Rattus norvegicus) (UniProt O88943)
# Experiment: KCNQ2 potentiation in CHO cells – cell-based, FluxOR thallium flux, counter-screen for hERG block protector project, confirmation (AID 1942);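 also: normalized value minus buffer-control mean plus three SD of buffer wells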
# Details: FluxOR thallium flux fluorescence, at 10 µM, hits give high values
# Chain of Potassium voltage-gated channel subfamily KQT member 2 (Rattus norvegicus) (O88943 whole entry, looked up): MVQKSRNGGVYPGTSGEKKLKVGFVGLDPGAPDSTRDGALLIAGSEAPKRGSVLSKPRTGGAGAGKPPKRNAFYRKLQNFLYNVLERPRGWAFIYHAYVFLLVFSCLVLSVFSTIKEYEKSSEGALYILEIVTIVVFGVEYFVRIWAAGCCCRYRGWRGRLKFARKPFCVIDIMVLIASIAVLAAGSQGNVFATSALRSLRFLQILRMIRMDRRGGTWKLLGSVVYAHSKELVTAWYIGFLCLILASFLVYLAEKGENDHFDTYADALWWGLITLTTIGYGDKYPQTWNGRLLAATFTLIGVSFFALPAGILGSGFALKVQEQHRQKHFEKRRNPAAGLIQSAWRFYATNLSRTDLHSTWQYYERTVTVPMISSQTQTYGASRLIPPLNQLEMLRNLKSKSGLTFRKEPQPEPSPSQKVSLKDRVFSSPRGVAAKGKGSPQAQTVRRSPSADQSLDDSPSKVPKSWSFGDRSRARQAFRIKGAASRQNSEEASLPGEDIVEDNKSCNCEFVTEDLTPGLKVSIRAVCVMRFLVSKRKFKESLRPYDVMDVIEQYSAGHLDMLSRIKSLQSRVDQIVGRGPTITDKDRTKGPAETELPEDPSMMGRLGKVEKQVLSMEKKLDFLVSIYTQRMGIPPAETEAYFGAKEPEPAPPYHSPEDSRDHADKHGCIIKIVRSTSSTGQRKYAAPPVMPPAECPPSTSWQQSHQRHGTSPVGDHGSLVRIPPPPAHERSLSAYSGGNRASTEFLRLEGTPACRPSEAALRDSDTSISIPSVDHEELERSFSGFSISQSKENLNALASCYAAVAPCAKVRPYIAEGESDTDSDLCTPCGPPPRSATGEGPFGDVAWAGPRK
row,Compound,"activity change, less the hit threshold"
1,COc1ccccc1NC(=O)C(=O)NNC(=O)c1ccco1,24.1% (active)
2,O=C(COc1ccccc1)NC(=S)Nc1ccc2c(c1)Cc1ccccc1-2,-19.3% (inactive)
3,Cc1nnc(SCc2cc(=O)oc3cc(O)ccc23)n1Cc1ccccc1,-14.7% (inactive)
4,Cc1cccc(/N=C/c2sc3ccccc3c2O)n1,-11.6% (inactive)
5,Cc1nc(NCCc2ccc(S(N)(=O)=O)cc2)c2c(C)c(C)sc2n1,0.6% (active)
6,O=c1c(C(c2ccc(O)cc2)c2c(O)nc3n(c2=O)CCS3)c(O)nc2n1CCS2,-11.7% (inactive)
7,O=C(COC(=O)c1cc(Br)ccc1O)Nc1cccnc1Cl,-19.3% (inactive)
8,C=CCn1c(O)c(N=NC(=S)Nc2ccccc2F)c2cc(S(=O)(=O)N3CCOCC3)ccc21,-16.8% (inactive)
9,COc1ccccc1C(=O)Nc1ccnn1C1CCN(C(=O)c2ccoc2C)CC1,-12.1% (inactive)
10,COc1cc(S(=O)(=O)NCC2COCCO2)ccc1-n1cnnn1 (stereo unspecified),-13.9% (inactive)
11,CSc1nc(=S)cc(C)[nH]1,-1.9% (inactive)
12,Cc1ccc(NC(=O)c2ccc(NC3=NC4CS(=O)(=O)CC4S3)cc2)cc1 (stereo unspecified),-20.8% (inactive)
13,COc1ccc(C(=O)N2CCN(Cc3ccc4c(c3)OCO4)CC2)cc1[N+](=O)[O-],-19.3% (inactive)
14,S=c1[nH]nc(Nc2ccc(Cl)cc2)s1,-19.3% (inactive)
15,O=C(NC(=S)N1CCc2ccccc21)c1ccc(Br)o1,19.1% (active)
16,COc1ccc(-c2cc(=O)oc3cc(OCC(C)=O)ccc23)cc1,-20.9% (inactive)
17,COCCNC(=O)C(c1ccc(C)o1)N(Cc1ccc(OC)cc1)C(=O)Cn1nnc2ccccc21 (stereo unspecified),19.1% (active)
18,O=C(NC(=S)Nc1nc(-c2cccc([N+](=O)[O-])c2)cs1)c1ccccc1Cl,-10.8% (inactive)
19,COc1ccc2nc(/N=C/c3c(C)[nH]n(-c4ccc(C)cc4C)c3=O)sc2c1,23% (active)
20,O=[N+]([O-])c1cccc(NC(=S)Nc2nc(-c3ccccc3Cl)cs2)c1,-7.3% (inactive)
21,CCCCc1c(C)[nH]c(C(=O)OCC)c1C,-19.3% (inactive)

row,Compound,"activity change, less the hit threshold"
1,CCc1cc2cc(C)cc(C)c2[nH]c1=S,2.1% (active)
2,O=C(NCCc1ccc(F)cc1)c1coc(=O)c(Br)c1,-6% (inactive)
3,CCOc1ccc2[nH]cc(S(=O)(=O)c3ccc(F)cc3)c(=O)c2c1,-19.1% (inactive)
4,CC(C)CNC(=S)NC(=O)c1ccc(Cl)cc1,-3.9% (inactive)
5,CCOC(=O)N1CCN(C(=O)CSc2nc3c([nH]c4ccccc43)c(=O)n2CC)CC1,-17.8% (inactive)
6,CCOc1ccc(C(=O)N/N=C/c2cc([N+](=O)[O-])cs2)cc1,-17.4% (inactive)
7,CCCCc1cc(=O)oc2c(C)c(OCC(=O)NCc3ccccn3)ccc12,-13.4% (inactive)
8,Cc1cc(NC(=O)CCCn2cnc([N+](=O)[O-])n2)no1,-14.3% (inactive)
9,Cc1ccc(CNC(=O)c2ccc(CNc3c(N4CCCC4)c(=O)c3=O)cc2)cc1,-23.6% (inactive)
10,COCc1cc(C)nc(OCC(=O)N/N=C/c2ccc(-c3cc([N+](=O)[O-])ccc3Cl)o2)c1C#N,-8.1% (inactive)
11,S=c1[nH]nc(-c2ccco2)n1/N=C/C(Cl)=C/c1ccccc1,-17.6% (inactive)
12,CC(C)C(NC(=O)c1ccccc1)C(=O)N/N=C\c1ccco1 (stereo unspecified),-20.2% (inactive)
13,C=CCN(CC=C)C(=S)NC(=O)Cc1cccc2ccccc12,3.6% (active)
14,CC(=O)c1c(NC(=O)c2ccccc2)[nH]c(-c2ccccc2)nc1=S,7% (active)
15,COc1ccc(C(=O)NC(=S)NCCO)cc1Br,-13.1% (inactive)
16,CCOC(=O)/C=C/c1ccc2c(c1)S(=O)(=O)N(c1cccc(OC)c1)[C@H]2CC(=O)OCC,-13.3% (inactive)
17,Nn1c(SCC(=O)Nc2ccc(F)cc2)nnc1C1CCCCC1,-23.5% (inactive)
18,N=c1c2cn[nH]c2nc(SCC(=O)c2ccc(Br)cc2)n1-c1ccc(Br)cc1,-23.7% (inactive)
19,COc1nnc(-c2ccc(C)c(S(=O)(=O)NC(C)(C)CO)c2)c2ccccc12,-9.1% (inactive)
20,COc1ccccc1C(=O)Nc1ccc(C(=O)N2CCCC2)cc1,-7.2% (inactive)
21,CCOC(=O)c1c(NC(=S)NC)sc2c1CC(C)(C)SC2,97.7% (active)

row,Compound,"activity change, less the hit threshold"
1,O=C(c1cccc2c1-c1ccccc1C2)N1CCCCC1,-20.1% (inactive)
2,Cc1nn(C)c(C(=O)NC(=S)Nc2ccc([N+](=O)[O-])cc2)c1Cl,7.5% (active)
3,CCc1cccc(C)c1NC(=O)Cc1ccsc1,-12.4% (inactive)
4,CCOC(=O)N1CCN(C(=O)CSc2nnc(-c3ccccc3OC)o2)CC1,-10.3% (inactive)
5,CC(C)C(O)(C#CCN1CCCC1)c1ccccc1 (stereo unspecified),-11.8% (inactive)
6,C=Cc1ccc(Cn2c(=O)n(CCCOC)c(=O)c3sccc32)cc1,-28.9% (inactive)
7,Cc1ccc2cc(CCNC(=O)C(=O)c3c(C)[nH]c4ccccc34)c(=O)[nH]c2c1,-20.7% (inactive)
8,Cc1cc(C)n(-c2nc(NCCCN(C)C)c3c4c(sc3n2)CCCC4)n1,-15.9% (inactive)
9,S=C(NCc1ccco1)N1CCN(c2nc(-c3ccccc3)cs2)CC1,-24.1% (inactive)
10,O=C(Nc1ccccc1C(=O)O)c1cccc(NC(=O)c2ccco2)c1,-3.3% (inactive)
11,O=C(NCCc1nnc2ccc(NCc3ccc(Cl)cc3)nn12)c1ccccc1,-7.7% (inactive)
12,Cc1ccc(C(C)NC(=O)c2ccc3c(c2)OCO3)cc1C (stereo unspecified),27.1% (active)
13,Cc1cc(Br)c(NC(=O)COC(=O)C2CC2C)c(Br)c1 (stereo unspecified),4.5% (active)
14,Cc1nnc(SCC(=O)Nc2nccs2)n1N,-19.4% (inactive)
15,O=C(NC(=S)N1CCN(c2nc(-c3ccccc3)cs2)CC1)c1cncc(Br)c1,45.1% (active)
16,COc1ccc(C(=O)NC(=S)N(C)C2CCCCC2)cc1Br,0.5% (active)
17,COC(=O)/C=C1\S/C(=N/N=C/c2ccco2)NC1=O,-11% (inactive)
18,CCN(CC(=O)Nc1c(F)cccc1F)C(=O)c1ccc(Cl)c(S(=O)(=O)N2CCCCC2)c1,-23.2% (inactive)
19,Cc1cc(=O)oc2cc(OCC(=O)OCC(=O)NC(C)C)ccc12,-16.8% (inactive)

# — PubChem BioAssay AID1942 (Johns Hopkins Ion Channel Center, 2009)
